Source: PubChem BioAssay
The source made the active and inactive calls.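 How the source made its calls, unless noted: active means compound raises GLP1 secretion from the human gut endocrine cells, with no numeric limit stated; inactive means the rest.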

Columns and labels:
[1] = stimulators of nuclear beta-catenin in C2C12, primary screen, imaging, WNT3A-conditioned medium, mouse C2C12, NPC library (AID 1117326; in the data active means nuclear beta-catenin stimulation mostly above about 4.2%, no sharp cut-off; inactive means mostly below about 10%; further: reference of the scale not given here); conditions: stronger effect = higher value
[2] = stimulators of insulin release from INS-1E, primary screen, cell-based, 5 mM glucose, NPC library (AID 1117329;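 active means compound raises insulin release from rat beta cells at 5 mM glucose, no numeric limit stated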; further: reference of the scale not given here); conditions: rat INS-1E insulin secretion, at 10 µM, stronger effect = higher value
[3] = growth inhibition of GSK3B-pretreated HCT116 cells – cell-based, CellTiter-Glo, 0.2 to 20 µM (AID 1117336;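 active means compounds lowering colon cancer cell viability after pretreatment blocking the GSK3B kinase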); conditions: HCT116 viability after GSK3B inhibitor, at 20 µM, stronger effect = higher value
[4] = inhibition of endothelial tube formation, primary screen, imaging, VEGF stimulated, CD31 staining, tube area, NPC library (AID 1117340;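 active means compound that reduces growth-factor-driven endothelial tube area in a mixed cell culture, no cutoff stated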); conditions: VEGF-stimulated ADSC/ECFC co-culture, at 10 µM, stronger effect = higher value
[5] = glucagon-like peptide 1 release enhancers, primary assay, NCI-H716 cell line, NPC library (AID 1117341); conditions: NCI-H716 cells, at 10 µM, stronger effect = higher value; further: reference of the scale not given here
[6] = HCT116 colon cancer cell growth inhibition, primary screen, CellTiter-Glo luminescence, NPC library (AID 1117342;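 active means compounds that lower survival of HCT116 colon cancer cells in the luminescence readout, no numeric limit stated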); conditions: at 20 µM (top of the series)
[7] = CellTiter-Glo luminescent readout of SW480 viability loss, NPC library primary (AID 1117343;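 active means compounds that lower viability of the colon cancer cells in the luminescence readout, with no numeric limit stated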); conditions: CellTiter-Glo luminescence; at 20 µM (top of the series)
[8] = decreased DLD-1 cellular survival, CellTiter-Glo luminescent readout, NPC compound collection, primary HTS (AID 1117346;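 active means compounds that lower survival of DLD-1 colon cancer cells in the luminescence readout, no cutoff given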); conditions: DLD-1 viability, CellTiter-Glo luminescence; at 20 µM (top of the series)

Oc1cccc(-c2c3nc(c(-c4cccc(O)c4)c4ccc([nH]4)c(-c4cccc(O)c4)c4nc(c(-c5cccc(O)c5)c5ccc2[nH]5)CC4)C=C3)c1
active: viability decrease [3] 95.2% | inhibition of viability [6] 109% | viability decrease (inhibition) [7] 141% | viability decrease (inhibition) [8] 95.7%
-1.7%: nuclear beta-catenin stimulation ([1]; stimulation, at 2 µM)
inactive: nuclear beta-catenin stimulation ([1]; at 10 µM) 24.3% | insulin secretion stimulation [2] -1.15% | tube area decrease [4] -79.5% | GLP1 secretion stimulation [5] 13.6%

CC1CN(c2cc3c(cc2F)c(=O)c(C(=O)O)cn3-c2ccc(F)cc2F)CCN1 (stereo unspecified)
0%: nuclear beta-catenin stimulation ([1]; stimulation, at 2 µM)
inactive: nuclear beta-catenin stimulation ([1]; at 10 µM) -0.4% | insulin secretion stimulation [2] 2.1% | viability decrease [3] 8.7% | tube area decrease [4] 5.5% | GLP1 secretion stimulation [5] -0.9% | inhibition of viability [6] 10.7% | viability decrease (inhibition) [7] 16.6% | viability decrease (inhibition) [8] -0.2%

O=C(Oc1ccccc1)c1ccccc1O
inactive: nuclear beta-catenin stimulation ([1]; at 10 µM) -0.5% | insulin secretion stimulation [2] -1.5% | viability decrease [3] -4.35% | tube area decrease [4] 14.3% | GLP1 secretion stimulation [5] -1.2% | inhibition of viability [6] 9.1% | viability decrease (inhibition) [8] 12.1%
-1%: nuclear beta-catenin stimulation ([1]; stimulation, at 2 µM)
active: viability decrease (inhibition) [7] 84.4%

CC(=O)c1ccc(O)c(C(N)=O)c1
inactive: nuclear beta-catenin stimulation ([1]; at 10 µM) 0.2% | insulin secretion stimulation [2] 0.6% | viability decrease [3] 20.8% | tube area decrease [4] -0.3% | GLP1 secretion stimulation [5] 1.6% | inhibition of viability [6] 0.1% | viability decrease (inhibition) [7] -10.5% | viability decrease (inhibition) [8] 6.9%
-1.6%: nuclear beta-catenin stimulation ([1]; stimulation, at 2 µM)

CCCC(=O)O[C@]1(C(=O)CCl)[C@@H](C)C[C@H]2[C@@H]3CCC4=CC(=O)C=C[C@]4(C)[C@@]3(F)C(=O)C[C@@]21C
inactive: nuclear beta-catenin stimulation ([1]; at 10 µM) 3.8% | insulin secretion stimulation [2] 3% | viability decrease [3] 0.4% | tube area decrease [4] 36.7% | GLP1 secretion stimulation [5] -0.4% | viability decrease (inhibition) [8] 47%
-0.1%: nuclear beta-catenin stimulation ([1]; stimulation, at 2 µM)
active: inhibition of viability [6] 70.5% | viability decrease (inhibition) [7] 99.8%

Cc1onc(-c2c(Cl)cccc2Cl)c1C(=O)Cl
active: tube area decrease [4] 54.1%
inactive: nuclear beta-catenin stimulation ([1]; at 10 µM) -0.1% | insulin secretion stimulation [2] 1.5% | viability decrease [3] -3.8% | GLP1 secretion stimulation [5] 5.9% | inhibition of viability [6] 13.6% | viability decrease (inhibition) [7] 17% | viability decrease (inhibition) [8] -2.5%
0.5%: nuclear beta-catenin stimulation ([1]; stimulation, at 2 µM)

CCCCCCCCCCCCCCCC(=O)OCC(COC(=O)CCCCCCCCCCCCCCC)OC(=O)CCCCCCCCCCCCCCC
inactive: nuclear beta-catenin stimulation ([1]; at 10 µM) -0.4% | insulin secretion stimulation [2] 2.5% | viability decrease [3] -7.6% | tube area decrease [4] -17.9% | GLP1 secretion stimulation [5] -5.4% | inhibition of viability [6] -1.3% | viability decrease (inhibition) [7] 2.7% | viability decrease (inhibition) [8] -6.5%
-0.6%: nuclear beta-catenin stimulation ([1]; stimulation, at 2 µM)

COC(=O)CCC[N+](C)(C)C
active: viability decrease (inhibition) [7] 2.9%
inactive: nuclear beta-catenin stimulation ([1]; at 10 µM) -0.8% | insulin secretion stimulation [2] -6.3% | viability decrease [3] -4.8% | tube area decrease [4] 6.6% | GLP1 secretion stimulation [5] -14% | inhibition of viability [6] 4.6% | viability decrease (inhibition) [8] -12.1%
0.6%: nuclear beta-catenin stimulation ([1]; stimulation, at 2 µM)

O=c1[nH]sc2cc(Cl)ccc12
inactive: nuclear beta-catenin stimulation ([1]; at 10 µM) 15.5% | insulin secretion stimulation [2] -2.7% | inhibition of viability [6] 20.5%
7.8%: nuclear beta-catenin stimulation ([1]; stimulation, at 2 µM)
active: viability decrease [3] 58.1% | tube area decrease [4] 89.7% | GLP1 secretion stimulation [5] 45% | viability decrease (inhibition) [7] 157% | viability decrease (inhibition) [8] 63.5%

COC[C@@H](c1ccc(C(F)(F)F)cc1)N1CCN(C2(C)CCN(C(=O)c3c(C)ncnc3C)CC2)C[C@H]1C
2.3%: nuclear beta-catenin stimulation ([1]; stimulation, at 2 µM)
inactive: nuclear beta-catenin stimulation ([1]; at 10 µM) 2.4% | insulin secretion stimulation [2] 2.8% | viability decrease [3] -44.2% | tube area decrease [4] 32% | GLP1 secretion stimulation [5] 3.1% | inhibition of viability [6] 11.1% | viability decrease (inhibition) [7] -3% | viability decrease (inhibition) [8] 3.5%

CCC(=O)O[C@]1(C(=O)COC)[C@@H](C)C[C@H]2[C@@H]3CCC4=CC(=O)C=C[C@]4(C)C3(F)[C@@H](O)C[C@@]21C (stereo partly specified)
0.5%: nuclear beta-catenin stimulation ([1]; stimulation, at 2 µM)
inactive: nuclear beta-catenin stimulation ([1]; at 10 µM) 1.5% | insulin secretion stimulation [2] 1.1% | viability decrease [3] -69.2% | tube area decrease [4] 6.6% | GLP1 secretion stimulation [5] -0.3% | inhibition of viability [6] -4.8% | viability decrease (inhibition) [7] 6% | viability decrease (inhibition) [8] -2.9%

C[N+]1(CC2COC(c3ccccc3)(C3CCCCC3)O2)CCCCC1 (stereo unspecified)
inactive: nuclear beta-catenin stimulation ([1]; at 10 µM) -2.3% | insulin secretion stimulation [2] 5% | viability decrease [3] -13.4% | tube area decrease [4] 10.1% | GLP1 secretion stimulation [5] -2.3% | inhibition of viability [6] 28.7% | viability decrease (inhibition) [7] 7.6% | viability decrease (inhibition) [8] 3.2%
-1.4%: nuclear beta-catenin stimulation ([1]; stimulation, at 2 µM)

CC(CCc1ccc2c(c1)OCO2)NN (stereo unspecified)
active: viability decrease [3] 57.8% | inhibition of viability [6] 84.6% | viability decrease (inhibition) [7] 97.6%
inactive: nuclear beta-catenin stimulation ([1]; at 10 µM) 0.2% | insulin secretion stimulation [2] -2.2% | tube area decrease [4] 23.7% | GLP1 secretion stimulation [5] 2.3% | viability decrease (inhibition) [8] 17.7%
0.2%: nuclear beta-catenin stimulation ([1]; stimulation, at 2 µM)

COc1cc2[nH]c(=O)[nH]c(=O)c2cc1OC
inactive: nuclear beta-catenin stimulation ([1]; at 10 µM) 0.1% | insulin secretion stimulation [2] -1.8% | viability decrease [3] 6.35% | tube area decrease [4] -8.3% | GLP1 secretion stimulation [5] 3.1% | inhibition of viability [6] -1.4% | viability decrease (inhibition) [7] 47.6% | viability decrease (inhibition) [8] 0.05%
1.1%: nuclear beta-catenin stimulation ([1]; stimulation, at 2 µM)
